PubChem BioAssay (NCI)
The panel holds about 83,000 compounds, 20% with a hit somewhere; the sample as a whole holds those more often.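 Each cell line was grown in a 96-well plate and treated with one concentration of compound for 48 hours. Values below 10 were considered active.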 Activity calls are given as the source filed them.

Key:
Assay in all cases: NCI-60 one-dose screen, 48 h (100 = growth as untreated, 0 = no growth, -100 = all killed)
Conditions in all cases: 10 µM
RPMI-8226 leukemia = system: RPMI-8226 leukemia
OVCAR-8 ovarian = system: OVCAR-8 ovarian
OVCAR-5 ovarian = system: OVCAR-5 ovarian
OVCAR-4 ovarian = system: OVCAR-4 ovarian
SK-OV-3 ovarian = system: SK-OV-3 ovarian
IGROV1 ovarian = system: IGROV1 ovarian
OVCAR-3 ovarian = system: OVCAR-3 ovarian
HS 578T breast = system: HS 578T breast
NCI/ADR-RES ovarian = system: NCI/ADR-RES ovarian
T-47D breast = system: T-47D breast
BT-549 breast = system: BT-549 breast
MDA-MB-435 melanoma = system: MDA-MB-435 melanoma
SW-620 colon = system: SW-620 colon
MCF7 breast = system: MCF7 breast
HCT-116 colon = system: HCT-116 colon
HCC-2998 colon = system: HCC-2998 colon
KM12 colon = system: KM12 colon
MDA-MB-468 breast = system: MDA-MB-468 breast

Measured: growth

Nc1nc(-c2ccccc2)cc(-c2cc3ccccc3nc2Cl)n1
inactive: RPMI-8226 leukemia 19.2% | OVCAR-8 ovarian 83.9% | OVCAR-5 ovarian 97.8% | OVCAR-4 ovarian 96% | SK-OV-3 ovarian 99.2% | IGROV1 ovarian 97.9% | OVCAR-3 ovarian 67.7% | HS 578T breast 82.8% | NCI/ADR-RES ovarian 80.7% | T-47D breast 73.7% | BT-549 breast 82.2% | MDA-MB-435 melanoma 94.9% | SW-620 colon 62.7% | MCF7 breast 18.4% | HCT-116 colon 33.7% | HCC-2998 colon 103% | KM12 colon 71.7% | MDA-MB-468 breast 77%

CC(=C(c1ccc(OCCN2CCCCCC2)cc1)c1ccc(OCCN2CCCCCC2)cc1)c1ccc(Cl)cc1
active: RPMI-8226 leukemia -63.6% | OVCAR-8 ovarian -95.3% | OVCAR-5 ovarian -100% | OVCAR-4 ovarian -96.3% | SK-OV-3 ovarian -100% | IGROV1 ovarian -94.1% | OVCAR-3 ovarian -92.6% | HS 578T breast -48% | NCI/ADR-RES ovarian -97.7% | T-47D breast -58.8% | BT-549 breast -65.5% | MDA-MB-435 melanoma -100% | SW-620 colon -61.1% | MCF7 breast -79.6% | HCT-116 colon -61.9% | HCC-2998 colon -97.8% | KM12 colon -73% | MDA-MB-468 breast -91.6%

CNC(=O)c1cccc(N2CCc3c2ccc(NC(=O)Nc2ccc(N4CCN(C)CC4)c(C(F)(F)F)c2)c3F)c1
inactive: SK-OV-3 ovarian 45.3% | T-47D breast 94.5% | BT-549 breast 11.6% | MDA-MB-468 breast 90.4%
active: RPMI-8226 leukemia -41.1% | OVCAR-8 ovarian -83.4% | OVCAR-5 ovarian -85.1% | OVCAR-4 ovarian -86.1% | IGROV1 ovarian -91.7% | OVCAR-3 ovarian -80% | HS 578T breast -1.44% | NCI/ADR-RES ovarian -79.2% | MDA-MB-435 melanoma -96.1% | SW-620 colon -71.7% | MCF7 breast -79.8% | HCT-116 colon -95.3% | HCC-2998 colon -94.1% | KM12 colon -88.1%

CN1CCN(c2ccc(Nc3nc(NCCCNC(=O)c4ccc(Cl)cc4)c4sccc4n3)cc2)CC1
inactive: RPMI-8226 leukemia 48.5% | OVCAR-8 ovarian 67.9% | OVCAR-5 ovarian 90.8% | OVCAR-4 ovarian 70.6% | SK-OV-3 ovarian 103% | IGROV1 ovarian 88.3% | OVCAR-3 ovarian 109% | HS 578T breast 78.8% | NCI/ADR-RES ovarian 91.6% | T-47D breast 41.9% | BT-549 breast 80.1% | MDA-MB-435 melanoma 86.2% | SW-620 colon 93% | MCF7 breast 49.1% | HCT-116 colon 15.1% | HCC-2998 colon 91.3% | KM12 colon 68.7% | MDA-MB-468 breast 68.3%

O=C(N/N=C/c1ccc(B(O)O)o1)c1[nH]c2ccc(Br)cc2c1-c1ccccc1
active: HS 578T breast 0.269% | NCI/ADR-RES ovarian -34.6% | MDA-MB-435 melanoma -53.2% | HCT-116 colon 7.23% | HCC-2998 colon 8.58% | MDA-MB-468 breast -3.94%
inactive: RPMI-8226 leukemia 28.2% | OVCAR-8 ovarian 14.1% | OVCAR-5 ovarian 43.5% | OVCAR-4 ovarian 56.1% | SK-OV-3 ovarian 25.5% | IGROV1 ovarian 51.8% | OVCAR-3 ovarian 14% | T-47D breast 36.4% | BT-549 breast 41% | SW-620 colon 26.2% | MCF7 breast 13.8% | KM12 colon 15.4%

COc1ccccc1[C@H]1C(C(=O)c2ccc(Cl)cc2)C2(N[C@@H]1c1ccccc1)C(=O)Nc1ccc(Cl)cc12 (stereo partly drawn)
inactive: OVCAR-8 ovarian 12.2% | OVCAR-4 ovarian 24% | SK-OV-3 ovarian 28.8% | IGROV1 ovarian 22.1% | HCT-116 colon 10.1%
active: RPMI-8226 leukemia 6.41% | OVCAR-5 ovarian -8.45% | OVCAR-3 ovarian 3.66% | HS 578T breast -2.19% | NCI/ADR-RES ovarian -65.5% | T-47D breast 5.84% | BT-549 breast -1.27% | MDA-MB-435 melanoma -44.4% | SW-620 colon 6.3% | MCF7 breast -4.87% | HCC-2998 colon -18.8% | KM12 colon 9.71% | MDA-MB-468 breast -43.9%

O=c1nc(-c2ccccc2)cc(-c2cc3ccccc3nc2Cl)[nH]1
inactive: OVCAR-5 ovarian 40.9% | OVCAR-4 ovarian 80.6% | SK-OV-3 ovarian 84.8% | IGROV1 ovarian 56.8% | HS 578T breast 69.6% | T-47D breast 45.5% | BT-549 breast 12.9% | MDA-MB-435 melanoma 53.5% | HCC-2998 colon 44.9% | MDA-MB-468 breast 17.2%
active: RPMI-8226 leukemia -29.4% | OVCAR-8 ovarian -68.1% | OVCAR-3 ovarian 8.83% | NCI/ADR-RES ovarian -70.1% | SW-620 colon -63.6% | MCF7 breast 4.69% | HCT-116 colon -91.6% | KM12 colon -15.4%

O=C(Nc1ccc(F)c(Cl)c1)c1cc(-c2ccc(F)cc2F)ccc1O
active: RPMI-8226 leukemia -28.6% | OVCAR-8 ovarian 6.82% | OVCAR-5 ovarian 0.459% | SK-OV-3 ovarian -5.38% | OVCAR-3 ovarian 9.88% | HS 578T breast -3% | NCI/ADR-RES ovarian -15.1% | T-47D breast -6.69% | BT-549 breast -37.6% | MDA-MB-435 melanoma 0.745% | SW-620 colon 6.07% | MCF7 breast -16.1% | HCT-116 colon 9.19% | HCC-2998 colon 4.97% | KM12 colon -16% | MDA-MB-468 breast -44.4%
inactive: OVCAR-4 ovarian 12.9% | IGROV1 ovarian 16.4%

COc1ccccc1[C@H]1C(C(=O)c2ccc(O)cc2)C2(N[C@@H]1c1ccccc1)C(=O)Nc1ccc(Br)cc12 (stereo partly drawn)
inactive: RPMI-8226 leukemia 30.3% | OVCAR-8 ovarian 37.5% | OVCAR-5 ovarian 62.7% | OVCAR-4 ovarian 41.1% | SK-OV-3 ovarian 61.4% | IGROV1 ovarian 19.2% | HS 578T breast 36.3% | NCI/ADR-RES ovarian 57.7% | T-47D breast 45.8% | BT-549 breast 54% | MDA-MB-435 melanoma 14.2% | SW-620 colon 13.6% | HCT-116 colon 39.6% | KM12 colon 14.3%
active: OVCAR-3 ovarian -29.1% | MCF7 breast 3.19% | HCC-2998 colon -38.6% | MDA-MB-468 breast -42.9%

COc1cccc(COc2ccc(/C=C3\Oc4cc(O)ccc4C3=O)cc2)c1
active: OVCAR-4 ovarian -9.02% | HS 578T breast -7.04% | HCT-116 colon 1.73%
inactive: RPMI-8226 leukemia 32.1% | OVCAR-8 ovarian 23.6% | OVCAR-5 ovarian 77.6% | SK-OV-3 ovarian 77.4% | IGROV1 ovarian 53.7% | OVCAR-3 ovarian 24.9% | NCI/ADR-RES ovarian 24.8% | T-47D breast 44.3% | BT-549 breast 15.3% | MDA-MB-435 melanoma 37.2% | SW-620 colon 36% | MCF7 breast 37.8% | HCC-2998 colon 25.2% | KM12 colon 26.1% | MDA-MB-468 breast 12.2%

C=CC(=O)Nc1nc(-c2cccc(NS(=O)(=O)c3cccc4c(N(C)C)cccc34)c2)cs1
active: RPMI-8226 leukemia -36.2% | OVCAR-8 ovarian -38.9% | OVCAR-5 ovarian -61.6% | OVCAR-4 ovarian 7.55% | IGROV1 ovarian -74.1% | OVCAR-3 ovarian -69.4% | HS 578T breast -0.555% | NCI/ADR-RES ovarian -56.7% | T-47D breast 0.269% | BT-549 breast -75.6% | MDA-MB-435 melanoma -92.4% | SW-620 colon -80.6% | MCF7 breast -82.1% | HCT-116 colon -90.3% | HCC-2998 colon -88.1% | KM12 colon -44% | MDA-MB-468 breast -87.8%
inactive: SK-OV-3 ovarian 47.4%

O=C(Cn1cc(CSc2nnc3oc4ccccc4n23)nn1)Nc1cccc(Cl)c1
inactive: RPMI-8226 leukemia 48.5% | OVCAR-8 ovarian 74.9% | OVCAR-5 ovarian 87.8% | OVCAR-4 ovarian 63.4% | SK-OV-3 ovarian 54.3% | IGROV1 ovarian 78.7% | OVCAR-3 ovarian 78.5% | HS 578T breast 66.6% | NCI/ADR-RES ovarian 53.4% | T-47D breast 45.2% | BT-549 breast 83.1% | MDA-MB-435 melanoma 74.4% | SW-620 colon 103% | MCF7 breast 49% | HCT-116 colon 71.8% | HCC-2998 colon 84.7% | KM12 colon 70.6% | MDA-MB-468 breast 37.7%

COc1cc(OC(F)(F)F)ccc1C(=O)Nc1sc2c(c1C#N)CCC(=O)C2
inactive: RPMI-8226 leukemia 51.7% | OVCAR-8 ovarian 93% | OVCAR-5 ovarian 138% | OVCAR-4 ovarian 62.1% | SK-OV-3 ovarian 81.2% | IGROV1 ovarian 112% | OVCAR-3 ovarian 112% | HS 578T breast 75.9% | NCI/ADR-RES ovarian 75.1% | BT-549 breast 14.1% | MDA-MB-435 melanoma 97.9% | SW-620 colon 31.6% | MCF7 breast 73.2% | HCT-116 colon 40.7% | HCC-2998 colon 111% | KM12 colon 88.1% | MDA-MB-468 breast 77.7%
active: T-47D breast -4.87%

Brc1ccc(/C=C/c2n(Cc3ccc4ccccc4c3)c3ccccc3[n+]2Cc2ccc3ccccc3c2)cc1
active: RPMI-8226 leukemia -56.8% | OVCAR-8 ovarian -64% | OVCAR-5 ovarian -91.1% | OVCAR-4 ovarian -85.9% | SK-OV-3 ovarian -3.34% | IGROV1 ovarian -68.4% | OVCAR-3 ovarian -89.5% | HS 578T breast -43.6% | T-47D breast -58.1% | BT-549 breast -56.6% | MDA-MB-435 melanoma -94% | SW-620 colon -73.9% | MCF7 breast -65.7% | HCT-116 colon -86.5% | HCC-2998 colon -98% | KM12 colon -40.7% | MDA-MB-468 breast -88.7%
inactive: NCI/ADR-RES ovarian 78.7%

COc1nccnc1NS(=O)(=O)c1ccc(NC2=C(Cl)C(=O)c3nc(C)ccc3C2=O)cc1
inactive: RPMI-8226 leukemia 94.5% | OVCAR-8 ovarian 99.5% | OVCAR-5 ovarian 112% | OVCAR-4 ovarian 86.5% | SK-OV-3 ovarian 91.4% | IGROV1 ovarian 113% | OVCAR-3 ovarian 83.2% | HS 578T breast 92.8% | NCI/ADR-RES ovarian 92.4% | T-47D breast 101% | BT-549 breast 101% | MDA-MB-435 melanoma 103% | SW-620 colon 115% | MCF7 breast 108% | HCT-116 colon 92% | HCC-2998 colon 103% | KM12 colon 111%
active: MDA-MB-468 breast 9.69%

CCCCCc1ccc(S(=O)(=O)Nc2cc(-c3csc(N(C)C(C)=O)n3)ccc2N2CCN(C)CC2)cc1
inactive: OVCAR-8 ovarian 36% | OVCAR-5 ovarian 68% | OVCAR-4 ovarian 11.6% | SK-OV-3 ovarian 21.4% | IGROV1 ovarian 48% | OVCAR-3 ovarian 60.2% | HS 578T breast 28.7% | NCI/ADR-RES ovarian 32.7% | BT-549 breast 48.6% | MDA-MB-435 melanoma 25.4% | HCC-2998 colon 20.8% | KM12 colon 46.3% | MDA-MB-468 breast 14.1%
active: RPMI-8226 leukemia -9.26% | T-47D breast -33.4% | SW-620 colon 8.57% | MCF7 breast 4.08% | HCT-116 colon -84.7%
